Reference: the supplement of paper PMC13380429

System: Vero E6 infected with SARS-CoV-2
Assay: inhibition of SARS-CoV-2 cytopathic effect; higher = more antiviral protection, active = above 15
Details: 48 h

Measured: inhibition of SARS-CoV-2 cytopathic effect

CC(C)c1cc(-c2n[nH]c(=O)n2-c2ccc3c(ccn3C)c2)c(O)cc1O [ganetespib]
inactive: 1 nM -2.33% | 8.33 nM -3.79% | 100 nM -1.43% | 833.33 nM -1.16% | 10000 nM -7.9%

C[C@H](N[C@@H](CCc1ccccc1)C(=O)O)C(=O)N1Cc2ccccc2C[C@H]1C(=O)O [quinaprilat]
inactive: 1 nM -0.56% | 8.33 nM -0.93% | 100 nM -1.42% | 833.33 nM -0.25% | 10000 nM 0.11%

Clc1ccc(N2CCN(Cc3c[nH]c4ncccc34)CC2)cc1
inactive: 1 nM -0.1% | 8.33 nM -0.31% | 100 nM -2.94% | 833.33 nM 1.1% | 10000 nM -3.38%

CC(C)c1cc(C(=O)N2Cc3ccc(CN4CCN(C)CC4)cc3C2)c(O)cc1O
inactive: 1 nM -1.87% | 8.33 nM -3.96% | 100 nM -5.27% | 833.33 nM -1.1% | 10000 nM 0.31%

CCCCCN(CCCOC)C(=O)[C@@H](CCC(=O)O)NC(=O)c1ccc(Cl)c(Cl)c1 [dexloxiglumide]
inactive: 1 nM -5.32% | 8.33 nM -1.73% | 100 nM 2.58% | 833.33 nM -1.51% | 10000 nM 2.38%

C1=C2CCCN[C@H]2[C@@H]2C[C@H]1[C@H]1CCCCN1C2 [aloperine]
inactive: 1 nM -0.36% | 8.33 nM 2.25% | 100 nM -0.38% | 833.33 nM 0.5% | 10000 nM -1.11%

c1ccc(C2CC2)c(OCC2=NCCN2)c1 [cirazoline]
inactive: 1 nM -0.75% | 8.33 nM 0.31% | 100 nM -8.08% | 833.33 nM 0.87% | 10000 nM -3.99%

CC(C)OC(=O)C(C)(C)Oc1ccc(C(=O)c2ccc(Cl)cc2)cc1 [fenofibrate]
inactive: 1 nM 4.02% | 8.33 nM 5.16% | 100 nM 3.28% | 833.33 nM -0.31% | 10000 nM 0.82%

O=C(O)c1ccc2cc(-c3ccc(O)c(C45CC6CC(CC(C6)C4)C5)c3)ccc2c1
inactive: 1 nM 1.24% | 8.33 nM 1.61% | 100 nM -0.4% | 833.33 nM -2.65% | 10000 nM -7.34%

Cc1ccc(-n2nc(C(C)(C)C)cc2NC(=O)NCc2cc(F)ccc2Oc2ccc3c(cnn3CCO)c2)cc1 [pexmetinib]
inactive: 1 nM -0.97% | 8.33 nM -3.1% | 100 nM 0.01% | 833.33 nM 5.81% | 10000 nM 3.62%

COc1cccc(/C=N/N=C/c2cccc(OC)c2)c1
inactive: 1 nM -0.08% | 8.33 nM 2.48% | 100 nM -2.17% | 833.33 nM -0.34% | 10000 nM 0.47%

CC(C)CCN1c2nc(Nc3cc(F)c(O)c(F)c3)ncc2N(C)C(=O)[C@@H]1C
inactive: 1 nM -1.15% | 8.33 nM -2.75% | 100 nM -6.09% | 833.33 nM -0.02% | 10000 nM 8.71%

O=C(CCCl)NCCc1ccccc1 [fenaclon]
inactive: 1 nM 4.5% | 8.33 nM -2.28% | 100 nM 0.58% | 833.33 nM -1.53% | 10000 nM -1.25%

CC1CCN(C(c2ccc(F)cc2)c2ccc(C(C)C(=O)O)cc2-c2ccc(C(F)(F)F)cc2)CC1 (stereo not given)
inactive: 1 nM 3.01% | 8.33 nM -0.54% | 100 nM -0.83% | 833.33 nM -0.11% | 10000 nM -6.62%

CCC(=O)O[C@]1(C(=O)CCl)[C@@H](C)C[C@H]2[C@@H]3CCC4=CC(=O)C=C[C@]4(C)[C@@]3(F)[C@@H](O)C[C@@]21C [clobetasol-propionate]
inactive: 1 nM 1.28% | 8.33 nM 1.27% | 100 nM 0.69% | 833.33 nM 0.48% | 10000 nM 3.52%

CC(O)(C(=O)Nc1ccc(S(=O)(=O)c2ccccc2)cc1)C(F)(F)F (stereo not given)
inactive: 1 nM 1.63% | 8.33 nM 1.61% | 100 nM 2.14% | 833.33 nM -0.08% | 10000 nM 14.1%

C[C@H]1CNCCCN1S(=O)(=O)c1cccc2cncc(F)c12 [ripasudil]
inactive: 1 nM -0.82% | 8.33 nM 0.41% | 100 nM -1.45% | 833.33 nM -1.5% | 10000 nM -5.58%

CCc1nc2c(C)nc(C)cc2n1-c1ccc(CCNC(=O)NS(=O)(=O)c2ccc(C)cc2)cc1 [grapiprant]
inactive: 1 nM -1.43% | 8.33 nM -2.32% | 100 nM -2.77% | 833.33 nM -5.47% | 10000 nM -1.61%

CCC(CC)CC1(C(=O)Nc2ccccc2SC(=O)C(C)C)CCCCC1 [dalcetrapib]
inactive: 1 nM -1.76% | 8.33 nM -0.46% | 100 nM -1.34% | 833.33 nM -4.44% | 10000 nM -2.5%

O=C(/C=C\n1cnc(-c2cc(C(F)(F)F)cc(C(F)(F)F)c2)n1)N1CC(F)(F)C1
inactive: 1 nM 2.37% | 8.33 nM -1.09% | 100 nM -2.84% | 833.33 nM -7.74% | 10000 nM -16.6%

CN(C)Cc1ccc(-c2nc3cccc4c3n2CCNC4=O)cc1
inactive: 1 nM 0.51% | 8.33 nM 4.23% | 100 nM 3.95% | 833.33 nM 1.65% | 10000 nM 6.38%

CN[C@H]1CC[C@@H](c2ccc(Cl)c(Cl)c2)c2ccccc21
inactive: 1 nM -7.46% | 8.33 nM 3.54% | 100 nM 8.81% | 833.33 nM -0.02% | 10000 nM 12.1%

CCCCCCCCCC(=O)OCCN1CCN(CCCN2c3ccccc3Sc3ccc(C(F)(F)F)cc32)CC1 [fluphenazine-decanoate]
inactive: 1 nM -6.37% | 8.33 nM -5.38% | 100 nM -8.72% | 833.33 nM -10.3% | 10000 nM -9.75%

NS(=O)(=O)Nc1ncnc(OCCOc2ncc(Br)cn2)c1-c1ccc(Br)cc1
inactive: 1 nM -1.74% | 8.33 nM -0.97% | 100 nM -0.65% | 833.33 nM -3.11% | 10000 nM -3.32%

CCCCCCCCCCCCCCCCOc1nc2ccc(C)cc2c(=O)o1 [cetilistat]
inactive: 1 nM 2.2% | 8.33 nM 1.36% | 100 nM -0.06% | 833.33 nM 0.62% | 10000 nM 0.91%

C(=C\c1ccccc1)/CN1CCN(CCOC(c2ccccc2)c2ccccc2)CC1
inactive: 1 nM -2.82% | 8.33 nM 0.59% | 100 nM -0.97% | 833.33 nM 0.92% | 10000 nM 4.63%

Cc1c(C)c2c(c(C)c1O)CC[C@@](C)(CCC[C@H](C)CCC[C@H](C)CCCC(C)C)O2 [vitamin-E]
inactive: 1 nM 3.32% | 8.33 nM 3.3% | 100 nM 2.84% | 833.33 nM 0.81% | 10000 nM 0.23%

COc1cc(S(C)(=O)=O)ccc1Nc1nc2ccc(-c3ccc(NC(=O)[C@H](C)c4ccc(F)cc4)cc3)cn2n1
inactive: 1 nM 0.71% | 8.33 nM -3.05% | 100 nM 0.88% | 833.33 nM -5.66% | 10000 nM -4.51%

Cc1ccc(F)cc1C(=O)Nc1ccc(C(=O)N2Cc3cccn3Cc3ccccc32)c(Cl)c1 [lixivaptan]
inactive: 1 nM -2.22% | 8.33 nM 2.67% | 100 nM 2% | 833.33 nM 1.18% | 10000 nM -0.31%

C[C@@H](CN1CCC(Cc2ccccc2)CC1)[C@@H](O)c1ccc(O)cc1
inactive: 1 nM -1.15% | 8.33 nM -0.92% | 100 nM -0.78% | 833.33 nM -2.61% | 10000 nM -5.49%

N[C@@H](CC(=O)Nc1ccc(Oc2cc(F)c(F)cc2Br)cc1)C(=O)O
inactive: 1 nM -3.45% | 8.33 nM -0.99% | 100 nM -1.17% | 833.33 nM -3.56% | 10000 nM 6.38%

CCCCOc1ccc(CC(=O)NO)cc1 [bufexamac]
inactive: 1 nM 0.27% | 8.33 nM -0.68% | 100 nM 0.49% | 833.33 nM 0% | 10000 nM 0.42%

COc1cc(C[C@@H](CO)[C@H](CO)Cc2ccc(O)c(OC)c2)ccc1O [secoisolariciresinol-(-)]
inactive: 1 nM 1.65% | 8.33 nM 5.68% | 100 nM 0.9% | 833.33 nM 0.53% | 10000 nM -4.27%

CCC1(C)CC(=O)NC1=O (stereo not given) [ethosuximide]
inactive: 1 nM -0.56% | 8.33 nM 1.45% | 100 nM 1.18% | 833.33 nM 1.39% | 10000 nM -4.8%

CC(C)N(C[C@H]1O[C@@H](n2cnc3c(N)ncnc32)[C@H](O)[C@@H]1O)[C@H]1C[C@@H](CCc2nc3cc(C(C)(C)C)ccc3[nH]2)C1
inactive: 1 nM 1.37% | 8.33 nM 1.4% | 100 nM 1.55% | 833.33 nM 3.8% | 10000 nM 4.66%

N[C@@H]1CCN(c2cccnc2)C1
inactive: 1 nM 0.23% | 8.33 nM 0.19% | 100 nM 1.46% | 833.33 nM 2.41% | 10000 nM 3.85%

CC(C)=CCc1c(O)cc(O)c2c(=O)c(O)c(-c3ccc(C(F)(F)F)cc3)oc12
inactive: 1 nM 2.04% | 8.33 nM 1.52% | 100 nM 3.93% | 833.33 nM 2.83% | 10000 nM 2.95%

Nc1nc2ccc(Cl)cc2c2nc(-c3ccco3)nn12
inactive: 1 nM 3.02% | 8.33 nM 1.43% | 100 nM -1.65% | 833.33 nM -3.37% | 10000 nM 1.46%

CCC(=O)c1cc(-c2ccc(Cl)cc2)n(-c2ccc(S(N)(=O)=O)cc2)c1C
inactive: 1 nM -0.96% | 8.33 nM -3.03% | 100 nM 0.71% | 833.33 nM -1.12% | 10000 nM 3.3%

CN(C)[C@@H]1C(O)=C(C(N)=O)C(=O)[C@@]2(O)C(O)=C3C(=O)c4c(O)ccc(Cl)c4[C@@H](O)[C@H]3C[C@@H]12 [demeclocycline]
inactive: 1 nM 1.68% | 8.33 nM 1.08% | 100 nM 0.96% | 833.33 nM 1.19% | 10000 nM 2.34%
